# Test results: PubChem BioAssay (NCATS)
# Values without a mark were called inactive. Results filed as inconclusive are left out. A call without a number means that no potency is given here. Calls of active or inactive are those of the source. Calls follow the shape of the dose curve; as a rule, active = well fitted curve in the direction sought with a large enough effect; inconclusive = small, poorly fitted or top-dose-only effect, or another doubt; inactive = no such curve, though single readings can be large; an effect the other way counts as inactive or inconclusive.
# Legend:
# [1] = qHTS assay for measurement of the activity of small molecule inhibitors on Zika virus induced Caspase-3 activity in human iPSC derived neural progenitor cells (hNPCs) (AID 1224857); also: nearly all actives have a fitted effect of over 65% in size
# Method in brief: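 Cells were plated at 350 per well and grown 16 to 20 hours. Compound pretreatment lasted one hour, after which ZIKV (2 FFU/cell) was added for 6 hours. Percent inhibition was normalized between uninfected and infected controls.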
# [2] = qHTS assay for measurement of the activity of small molecule inhibitors on Zika virus induced Caspase-3 activity in human astrocytoma cells (AID 1224859)
# Method in brief: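 Percent inhibition of virus-induced caspase-3/7 signal is calculated against uninfected and ZIKV-infected control cells. Cells are SNB-19, infected at 2 FFU/cell for 6 h after 1 h compound exposure.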
# [3] = qHTS assay to identify small molecule inhibitors of chordoma cells - UCH-1 (AID 1259355); also: nearly all actives have a fitted effect of over 55% in size
# Method in brief: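 Cells (800/well) were seeded and left overnight at 37 C, 5% CO2, then treated with drugs at 15 concentrations plus a combination mix of auranofin, camptothecin, doxorubicin, rubitecan and topotecan. Viability after 48hr was read by CellTiter-Glo luminescence.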
# [4] = qHTS assay to identify small molecule inhibitors of chordoma cells - UCH-2 (AID 1259356); also: series mostly up to about 46 µM
smiles,measurement,setting,value
CCCCCCCCCCCCCCCCCCOCC(O)CO (configuration not stated),outcome,[1],inactive
same,outcome,[2],inactive
same,Potency,[3],inactive
CC12CCC(CC1)C(C)(C)O2,outcome,[1],inactive
same,outcome,[2],inactive
same,Potency,[3],inactive
O=c1cc[nH]c(=S)[nH]1,outcome,[1],inactive
same,outcome,[2],inactive
same,Potency,[3],inactive
Cc1cc(O)cc2c1O[C@](C)(CCC[C@H](C)CCC[C@H](C)CCCC(C)C)CC2,outcome,[1],inactive
same,outcome,[2],inactive
same,Potency,[3],inactive
C[C@]12CC[C@@H]3c4ccc(O)cc4CC[C@H]3[C@@H]1CCC2=O,outcome,[1],inactive
same,outcome,[2],inactive
CC(C)NC[C@H](O)c1ccc(O)c(O)c1,outcome,[1],inactive
same,outcome,[2],inactive
COCCOC(=O)C1=C(C)NC(C)=C(C(=O)OC/C=C/c2ccccc2)C1c1cccc([N+](=O)[O-])c1 (configuration not stated),outcome,[1],inactive
same,outcome,[2],inactive
same,Potency,[3],inactive
COC(=O)C1=C(C)NC(C)=C(C(=O)OC)C1c1ccccc1[N+](=O)[O-],outcome,[1],inactive
same,outcome,[2],inactive
same,Potency,[3],inactive
C[C@@H](O)[C@H](N)C(=O)O,outcome,[1],inactive
same,outcome,[2],inactive
same,Potency,[3],inactive
O=S(=O)(O)NC1CCCCC1,outcome,[1],inactive
same,outcome,[2],inactive
same,Potency,[3],inactive
C/C(=C(\CCOP(=O)(O)O)SC(=O)c1ccccc1)N(C=O)Cc1cnc(C)nc1N,"activity change, negative = inhibition",[1],4.2% [at 4.53 µM]
same,"activity change, negative = inhibition",[2],26.7% [at 4.53 µM]
same,Potency,[3],inactive
CC(C)(C)[C@]1(O)CCN2C[C@H]3c4ccccc4CCc4cccc(c43)[C@@H]2C1,outcome,[1],inactive
same,outcome,[2],inactive
C=Cc1c(C)c2cc3[nH]c(cc4nc(cc5nc(cc1[nH]2)C(C)=C5CCC(=O)O)C(CCC(=O)O)=C4C)c(C)c3C=C,outcome,[1],inactive
same,outcome,[2],inactive
CC1=C(CC(=O)O)c2cc(F)ccc2/C1=C\c1ccc(S(C)(=O)=O)cc1,outcome,[1],inactive
same,outcome,[2],inactive
CCN(CC)CCCC(C)Nc1c2ccc(Cl)cc2nc2ccc(OC)cc12 (configuration not stated),outcome,[1],inactive
same,outcome,[2],inactive
same,Potency,[3],inactive
Cc1ncc(COP(=O)(O)O)c(C=O)c1O,outcome,[1],inactive
same,outcome,[2],inactive
same,Potency,[3],inactive
C[C@H](NC(CCc1ccccc1)C(=O)O)C(=O)N1CCC[C@H]1C(=O)O (some centres not stated),outcome,[1],inactive
same,outcome,[2],inactive
CN(C)CCC=C1c2ccccc2CCc2ccccc21,outcome,[1],inactive
same,outcome,[2],inactive
COC(=O)[C@H]1[C@H]2C[C@@H]3c4[nH]c5cc(OC)ccc5c4CCN3C[C@H]2C[C@@H](OC(=O)COc2ccc(OC)cc2)[C@@H]1OC,outcome,[1],inactive
same,outcome,[2],inactive
same,Potency,[3],inactive
CCCCOc1cc(C(=O)OCCN(CC)CC)ccc1N,outcome,[1],inactive
same,outcome,[2],inactive
same,Potency,[3],inactive
COc1ccc(Cl)cc1C(=O)NCCc1ccc(S(=O)(=O)NC(=O)NC2CCCCC2)cc1,outcome,[1],inactive
same,outcome,[2],inactive
same,Potency,[3],inactive
N=c1c[n+](N2CCOCC2)[n-]o1,outcome,[1],inactive
same,outcome,[2],inactive
CC(C)(C(=O)O)c1ccc(C(O)CCCN2CCC(C(O)(c3ccccc3)c3ccccc3)CC2)cc1 (configuration not stated),outcome,[1],inactive
same,outcome,[2],inactive
CN(C)CCN(Cc1ccccc1)c1ccccn1,outcome,[1],inactive
same,outcome,[2],inactive
same,Potency,[3],inactive
CC(C)(C)c1onc(OCP(=O)(O)O)c1CC(N)C(=O)O (configuration not stated),outcome,[1],inactive
same,outcome,[2],inactive
CC(=O)OCC(=O)[C@@]1(O)CC[C@H]2[C@@H]3CCC4=CC(=O)CC[C@]4(C)[C@H]3C(=O)C[C@@]21C,outcome,[1],inactive
same,outcome,[2],inactive
CC/C=C(\C(=O)N[C@@H]1C(=O)N2C(C(=O)OCOC(=O)C(C)(C)C)=C(COC(N)=O)CS[C@H]12)c1csc(N)n1,outcome,[1],inactive
same,outcome,[2],inactive
CN(C)CCCN1c2ccccc2CCc2ccccc21,outcome,[1],inactive
same,outcome,[2],inactive
NC(N)=NCCC[C@H](N)C(=O)O,outcome,[1],inactive
same,outcome,[2],inactive
O=c1[nH]cnc2c1ncn2[C@@H]1O[C@H](CO)[C@@H](O)[C@H]1O,outcome,[1],inactive
same,outcome,[2],inactive
same,Potency,[3],inactive
CC(C)C(=O)c1c(C(C)C)nn2ccccc12,outcome,[1],inactive
same,outcome,[2],inactive
CN(C)CCOC(C)(c1ccccc1)c1ccccn1 (configuration not stated),outcome,[1],inactive
same,outcome,[2],inactive
Nc1ccc(S(=O)(=O)NC(=O)c2ccccc2)cc1,outcome,[1],inactive
same,outcome,[2],inactive
same,Potency,[3],inactive
CCCCC/C(C=O)=C\c1ccccc1,outcome,[1],inactive
same,outcome,[2],inactive
same,Potency,[3],inactive
same,outcome,[4],inactive
[Cl][In]([Cl])[Cl],outcome,[1],inactive
same,outcome,[2],inactive
same,Potency,[3],inactive
same,outcome,[4],inactive
CC1(C)[C@@H]2CC[C@@]1(C)C(=O)C2,outcome,[1],inactive
same,outcome,[2],inactive
same,Potency,[3],inactive
same,outcome,[4],inactive
CS(=O)(=O)c1ccc([C@@H](O)[C@@H](CF)NC(=O)C(Cl)Cl)cc1,outcome,[1],inactive
same,outcome,[2],inactive
same,Potency,[3],inactive
same,outcome,[4],inactive
[O-][n+]1cccc(CO)c1,outcome,[1],inactive
same,outcome,[2],inactive
same,Potency,[3],inactive
same,outcome,[4],inactive
CC(O)COc1ccccc1 (configuration not stated),outcome,[1],inactive
same,outcome,[2],inactive
same,Potency,[3],inactive
same,outcome,[4],inactive
